# Results published in article PMC6212833.
# Out of some 2,000 compounds screened, about 15 (0.8%) showed an effect of 50% or more. The list comes from a sample in which strong results are over-represented; it also holds similar structures and randomly drawn compounds. *1 amine or outer side, *2 acyl side, *3 side chain or, on linkers, in order; H or OH if unused. Where a SMILES comes first, the peptide text is derived from it. Bridges are numbered along the chain shown (N, C = ends). X1 = O=C(CCC[*:2])[*:1]
# Test system: Balamuthia mandrillaris (ATCC PRA-291) trophozoites, axenic culture
# Experiment: primary screen, percent inhibition; higher = more effect of the substance;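 note: 0% = vehicle wells and 100% = lysate wells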
# Settings: 20 µM
# Method: Screening of a clinically approved library of compounds, compiled by the Small Molecule Discovery Center (SMDC) at the UCSF, was completed at 20 µM in 0.2% DMSO. All 2,177 drugs in the library were stored as 10 mM stocks dissolved in 100% DMSO (Sigma-Aldrich) at −20°C. B. mandrillaris amoebae were resuspended in axenic medium and distributed into opaque 384-well plates (Corning) at a density of 3,000 amoebae per well using a BioMek NX liquid handler. Negative-control wells were treated with vehicle only (0.2% DMSO in axenic medium), and positive-control wells simulating total destruction of amoebae were seeded with amoeba lysate generated by 3 consecutive freeze-thaw cycles. Following 72 h of incubation, 30 µl of CellTiter Glo reagent (CTG; Promega) was added to each well. The luminescence was measured with a Promega GloMax-Multi+ plate reader at 2, 4, and 8 h after CTG addition. […] The B-score, representing a plate-based statistical approach for correcting row, column, and edge effects, was also calculated for each compound in the library (75).
row,Structure (SMILES),% Inhibition [%]
1,CC1(C)C(C=C(Cl)Cl)C1C(=O)OCc1cccc(Oc2ccccc2)c1 (stereo not shown),13.4
2,CCN(CC)CCNc1ccc(CO)c2sc3ccccc3c(=O)c12,0.0147
3,CC(=O)OCC(=O)[C@@]1(O)CCC2C3CCC4=CC(=O)C=C[C@]4(C)[C@@]3(F)[C@@H](O)C[C@@]21C (stereo partly shown),15.9
4,O=S(=O)(O)CCS,8.32
5,COCCCOc1cc(C[C@@H](C[C@H](N)[C@@H](O)C[C@H](C(=O)NCC(C)(C)C(N)=O)C(C)C)C(C)C)ccc1OC,-4.92
6,CO/N=C(/C(=O)NC1C(=O)N2C(C(=O)O)=C(C[N+]3(C)CCCC3)CSC12)c1csc(N)n1 (stereo not shown),21.4
7,O=C(O)CCCCC(=O)O,25.4
8,C[C@@H]1O[C@@H](O[C@H]2C[C@@H](O)[C@]3(CO)[C@H]4[C@H](O)C[C@]5(C)[C@@H](C6=CC(=O)OC6)CC[C@]5(O)[C@@H]4CC[C@]3(O)C2)[C@H](O)[C@H](O)[C@H]1O,10.8
9,CCCCCCCCCCOc1cc2c(O)c(C(=O)OCC)cnc2cc1OCC,-12.8
10,COC(=O)C1[C@H]2C[C@H]3c4[nH]c5ccccc5c4CCN3C[C@@H]2CC[C@@H]1O (stereo partly shown),22.5
11,COc1cc(N)c(Cl)cc1C(=O)N[C@@H]1CCN(CCCOc2ccc(F)cc2)C[C@@H]1OC,1.93
12,O=C(O)[C@H](CC(=O)N1C[C@H]2CCCC[C@H]2C1)Cc1ccccc1,22.1
13,CCN(CC)C(=O)C1CN2CCc3cc(OC)c(OC)cc3C2CC1OC(C)=O (stereo not shown),18.9
14,Cc1ncc([N+](=O)[O-])n1CC(C)O (stereo not shown),35.8
15,CCC(=O)OCC(=O)C1(OC(=O)CC)C(C)CC2C3CCC4=CC(=O)C=CC4(C)C3(Cl)C(O)CC21C (stereo not shown),22.7
16,CC[C@H](C)[C@@H]1NC(=O)[C@H](Cc2ccc(OC)cc2)NC(=O)CCCSC[C@@H](C(=O)N2CCC[C@H]2C(=O)N[C@@H](CC(C)C)C(=O)NCC(N)=O)NC(=O)[C@H](CC(N)=O)NC(=O)[C@H](CCC(N)=O)NC1=O (Y(Me)IQNCPLG-NH2; linker N-5 via X1),9.07
17,CO[C@H]1O[C@@H]2O[C@@]3(C)CC[C@H]4[C@H](C)CC[C@@H]([C@H]1C)[C@@]24OO3,48.7
18,Cc1ccccc1C(OCCN(C)C)c1ccccc1 (stereo not shown),-5.39
19,CCCCCCCCCCCCCCCC[N+](C)(C)C,56.1
20,C[C@H]1[C@H](OC(=O)CCC(=O)O)O[C@@H]2O[C@@]3(C)CC[C@H]4[C@H](C)CC[C@@H]1[C@@]24OO3,56.1
21,CC(=O)OCC(=O)[C@@]1(O)CC[C@H]2[C@@H]3CCC4=CC(=O)CC[C@]4(C)[C@@]3(F)[C@@H](O)C[C@@]21C,17.7
22,O=C(O)CCCO,19
23,Cc1cc2nc3c(=O)[nH]c(=O)nc-3n(C[C@H](O)[C@H](O)[C@H](O)CO)c2cc1C,14.9
24,COc1ccc2c3c1O[C@H]1[C@@H](O)C=C[C@H]4[C@@H](C2)N(C)CC[C@@]341,10.8
25,O=C(O)CCCCC1CCSS1 (stereo not shown),21.9
26,O=C(O)C1CSCN1 (stereo not shown),29

row,Structure (SMILES),% Inhibition [%]
1,N[C@@H](CSSC[C@H](N)C(=O)O)C(=O)O,-0.0671
2,CC(=O)Nc1ccc(C(=O)O)cc1,-20
3,CN1CCN(C(=O)O[C@H]2c3nccnc3C(=O)N2c2ccc(Cl)cn2)CC1,9.05
4,S=P(N1CC1)(N1CC1)N1CC1,27.8
5,CCCCC[C@H](O)/C=C/[C@H]1[C@H](O)CC(=O)[C@@H]1CCCCCCC(=O)O [285959-L6],-5.58
6,Cc1nccn1CC1CCc2c(c3ccccc3n2C)C1=O (stereo not shown),16.2
7,CN(C)c1ccc(C(=C2C=CC(=[N+](C)C)C=C2)c2ccc(N(C)C)cc2)cc1,61.7
8,COc1ccc(OC)c(C(O)C(C)N)c1 (stereo not shown),16.7
9,CC(=O)OCC(=O)[C@@]1(O)CCC2C3CCC4=CC(=O)CC[C@]4(C)[C@@]3(F)[C@@H](O)C[C@@]21C (stereo partly shown),12.2
10,C1N2CN3CN1CN(C2)C3,25.9
11,CCCCCCOC(=O)/N=C(\N)c1ccc(NCc2nc3cc(C(=O)N(CCC(=O)OCC)c4ccccn4)ccc3n2C)cc1 [756753-L2],20.4
12,C/C(=C\C(=O)OCCCCCCCCC(=O)O)C[C@@H]1OC[C@H](C[C@@H]2O[C@H]2[C@@H](C)[C@H](C)O)[C@@H](O)[C@H]1O,26.3
13,CCCCC(F)(F)[C@@]1(O)CC[C@H]2[C@@H](CC(=O)[C@@H]2CCCCCCC(=O)O)O1,20.6
14,CC1(C)S[C@@H]2[C@H](NC(=O)[C@H](NC(=O)N3CCN(S(C)(=O)=O)C3=O)c3ccccc3)C(=O)N2[C@H]1C(=O)O,18.9
15,CC1=C(CC(=O)O)c2cc(F)ccc2/C1=C\c1ccc(S(C)(=O)=O)cc1,12.2
16,O=C1NCCN1CCN1CCC(c2cn(-c3ccc(F)cc3)c3ccc(Cl)cc23)CC1,23.8
17,C1CCN2C[C@@H]3C[C@H](CN4CCCC[C@@H]34)[C@H]2C1,-35.5
18,O=c1c2ccccc2[se]n1-c1ccccc1,19.3
19,Cc1c(C(N)=O)cc([N+](=O)[O-])cc1[N+](=O)[O-],20.6
20,COc1ccc2cc1Oc1ccc(cc1)C[C@H]1c3c(cc4c(c3Oc3cc5c(cc3OC)CCN(C)[C@@H]5C2)OCO4)CCN1C,-18.5
21,CC(C)C[C@H](NC(=O)[C@@H](Cc1c[nH]c2ccccc12)NC(=O)[C@H](Cc1ccc(O)cc1)NC(=O)[C@H](CO)NC(=O)[C@H](Cc1c[nH]c2ccccc12)NC(=O)[C@H](Cc1c[nH]cn1)NC(=O)[C@@H]1CCC(=O)N1)C(=O)N[C@@H](CCCN=C(N)N)C(=O)N1CCC[C@H]1C(=O)NCC(N)=O,9.31
22,CC(=O)[C@@]1(O)CC[C@H]2[C@@H]3C[C@H](C)C4=CC(=O)C=C[C@]4(C)[C@@]3(F)[C@@H](O)C[C@@]21C,10.1
23,CO[C@@H]1[C@@H](OC(N)=O)[C@@H](O)[C@H](Oc2ccc3c(O)c(NC(=O)c4ccc(O)c(CC=C(C)C)c4)c(=O)oc3c2C)OC1(C)C,9.7
24,C[C@]12CCC3c4ccc(OS(=O)(=O)O)cc4CCC3C1CCC2=O (stereo partly shown),-1.63
25,O=C(O)c1cccnc1Nc1cccc(C(F)(F)F)c1,25.3
26,Cc1cc(N)c2ccccc2[n+]1CCCCCCCCCC[n+]1c(C)cc(N)c2ccccc21,69

row,Structure (SMILES),% Inhibition [%]
1,CN(C)CCC[C@@]1(c2ccc(F)cc2)OCc2cc(C#N)ccc21 [131042-L5],29.1
2,CCN(CC)CCOC(=O)C(Cc1cccc2ccccc12)CC1CCCO1 (stereo not shown),24.5
3,CO/N=C(\C(=O)N[C@@H]1C(=O)N2C(C(=O)O)=C(CSc3nc(=O)c(=O)[nH]n3C)CS[C@@H]12)c1csc(N)n1,13.4
4,Cc1cccc(C)c1NC1=NCCCS1,8.96
5,C[C@@H]1CC[C@H]2[C@@H](C)C(O)O[C@@H]3O[C@@]4(C)CC[C@@H]1[C@]32OO4 (stereo partly shown),56.5
6,CO/N=C(\C(=O)NC1C(=O)N2C(C(=O)OCOC(=O)C(C)(C)C)=C(/C=C\c3scnc3C)CSC12)c1csc(N)n1 (stereo not shown),-4.68
7,C[C@@H]1CC[C@H]2[C@@H](C)C(=O)O[C@@H]3O[C@@]4(C)CC[C@@H]1[C@]32OO4,54.5
8,CC[N+](CC)(CC(=O)Nc1c(C)cccc1C)Cc1ccccc1,14
9,Cc1cc(-c2ccc(/N=N/c3ccc4c(S(=O)(=O)O)cc(S(=O)(=O)O)c(N)c4c3O)c(C)c2)ccc1/N=N/c1ccc2c(S(=O)(=O)O)cc(S(=O)(=O)O)c(N)c2c1O,73.9
10,CCC(=O)OCC(=O)[C@@]1(OC(=O)CC)[C@H](C)CC2C3C([C@@H](O)C[C@@]21C)[C@@]1(C)C=CC(=O)C=C1C[C@H]3Cl (stereo partly shown),13.3
11,CN/C(=C\[N+](=O)[O-])NCCSCc1ccc(CN(C)C)o1,68.1
12,COC1O[C@@H]2O[C@@]3(C)CC[C@H]4[C@H](C)CC[C@@H]([C@H]1C)[C@@]24OO3 (stereo partly shown),-11.8
13,COc1ccc2c(c1)N(C[C@H](C)CN(C)C)c1ccccc1S2,2.52
14,C[C@H]1CN(C[C@H](Cc2ccccc2)C(=O)NCC(=O)O)CC[C@@]1(C)c1cccc(O)c1,13.2
15,NC(=O)[C@@H]1CCCN1C(=O)[C@H](Cc1cnc[nH]1)NC(=O)[C@@H]1CCC(=O)N1,9.33
16,O=C(O)c1ccc[n+]([O-])c1,20.7
17,C[C@H](CCC(=O)O)[C@H]1CCC2C3C(=O)CC4CC(=O)CC[C@]4(C)C3CC(=O)[C@@]21C (stereo partly shown),17.3
18,CC[C@H]1OC(=O)[C@H](C)[C@@H](O[C@H]2C[C@@](C)(OC)[C@@H](O)[C@H](C)O2)[C@H](C)[C@@H](O[C@@H]2O[C@H](C)C[C@H](N(C)C)[C@H]2O)[C@](C)(O)C[C@@H](C)C(=O)[C@H](C)[C@@H](O)[C@]1(C)O [129937-L7],19.9
19,CN/C(=C\[N+](=O)[O-])NCCSCc1csc(CN(C)C)n1,23.7
20,C[C@H]1[C@@H](OC(=O)CCC(=O)O)O[C@@H]2O[C@]3(C)CC[C@H]4[C@H](C)CC[C@@H]1[C@@]24OO3,52.3
21,Cc1nnc2n1-c1ccc(Cl)cc1C(c1ccccc1)=NC2,-8.66
22,C=CC[C@]1(O)CC[C@H]2[C@@H]3CCC4=CCCC[C@@H]4[C@H]3CC[C@@]21C,5.59
23,C=Cc1c(C)c2[n]3c1C=C1C(C)=C(CC)C4=[N+]1[Cu]31[n]3c(c(C)c(C(=O)O)c3=C(CC(=O)O)C3=[N+]1C(=C2)C(C)C3CCC(=O)O)=C4 (stereo not shown),-2.1
24,CN1CCc2c(c3ccccc3n2Cc2ccccc2)C1,34.1
